Compounds with a hit are over-represented: about 3.9% of the library has one in this group of screens.
BoNT F protease: blocks Botulinum neurotoxin F light chain protease; Multiplex microsphere protease cleavage assay, flow cytometry; inhibition, % at 10 µM; actives 0.22% (n = 360,000); in the data active = inhibition above about 35%, passing the limit was not always enough; inconclusive = no clear call, values can overlap the other calls; note: plate controls were buffer without enzyme for full effect and enzyme alone for no effect
BH1578 lux ind: quorum light induction in luxS cqsA deficient V. cholerae. actives 0.16% (n = 350,000). activation, % at 18.7 µM. V. cholerae BH1578 lux reporter, luminescence, 6 h; in the data active = activation mostly above about 9.7%, no sharp cut-off; inconclusive = no clear call, values can overlap the other calls; inactive = mostly below about 3.7%
Bead autofluor: compound fluorescence in toxin protease inhibitor counterscreen; fluorescence intensity (concentration not given with the values); actives 3.1% (n = 360,000); compound autofluorescence counterscreen, microsphere flow cytometry; hits give high values; in the data active = fluorescence intensity above about 16000; inconclusive = no clear call, values can overlap the other calls
MazF activator: activators of E. coli MazEF toxin-antitoxin RNase. actives 0.32% (n = 350,000). activation, % at 20 µM. AID 504720. FAM/BHQ RNA-DNA oligo cleavage fluorescence, 5 h. P0AE70; in the data active = activation above about 50%
Target sequence (P0AE70 whole entry, looked up): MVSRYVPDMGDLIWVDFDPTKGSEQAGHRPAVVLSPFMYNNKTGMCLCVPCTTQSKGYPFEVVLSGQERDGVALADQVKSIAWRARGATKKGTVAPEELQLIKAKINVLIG
Anthrax LF prot: inhibitors of Bacillus anthracis lethal factor protease | inhibition, % at 10 µM | P15917 | actives 0.12% (n = 360,000) | multiplex microsphere protease cleavage assay, LF; note: plate controls were buffer without enzyme for full effect and enzyme alone for no effect
BoNT A protease: BoNT A light chain protease inhibition | multiplex microsphere protease substrate cleavage, flow cytometry | inhibition, % at 10 µM | actives 0.17% (n = 360,000) | AID 588499; note: plate controls were buffer without enzyme for full effect and enzyme alone for no effect
* = called active by the depositor; i = inactive; ? = inconclusive; . = no result given. Cut-off read from the data, not from the text of the source, unless noted: active = inhibition above about 30%; inconclusive = no clear call, values can overlap the other calls; inactive = below that.

SMILES	BoNT F protease	BH1578 lux ind	Bead autofluor	MazF activator	Anthrax LF prot	BoNT A protease
CCCN1CCN(C(=O)Nc2ccc(C(=O)OCC)cc2)CC1	-1	i	20252*	5	-2	0
Cc1nc(Cl)c(C(=O)NC(=O)NCc2ccccc2)c(C)c1Cl	-1	i	7894	2	-3	-1
CC(Sc1nc2ccccc2o1)C(=O)O (centres undefined)	-2	-1	20941*	-2	-1	-2
N#Cc1c(=O)c2nc(NCc3ccccc3)ncc2n2ccccc12	0	-1	23674*	-4	3	0
CN1CCN(C(=O)COc2ccc(S(=O)(=O)NC3CCCCC3)cc2Cl)CC1	3	2	6348	1	-1	1
COc1ccccc1-n1ccnc1SCC(=O)NCC1CCCO1 (centres undefined)	-14	i	8517	-1	-4	-8
CC1=C(C(=O)N2CCOCC2)CC(CC(=O)NCCCN(C)C)C(=O)N1CCCN1CCCC1=O (centres undefined)	-6	.	6028	.	6	0
Cc1cc(=O)oc2cc(OCC(=O)Nc3nnc(CC(C)C)s3)ccc12	35*	i	4905	0	4	0
Cn1c(SCC#N)nnc1-c1ccc2c(c1)OCO2	4	17*	9562	17	-2	-1
O=S(=O)(c1ccc(F)cc1)N1CCN(Cc2ccccn2)CC1	1	-3	3478	4	-2	0
COc1cccc(C(=O)n2cnnc2N)c1OC	1	i	19978*	-5	-2	2
O=C(COC(=O)/C=C/c1cccc(F)c1)NCc1ccc2c(c1)OCO2	1	i	3727	1	-2	0
CN(CCOc1ccc(Cl)cc1)c1ccc(S(=O)(=O)N2CCCCC2)cn1	-6	i	24914*	0	-4	?
CCN(CC)C(=O)Cn1cnc2c1c(=O)n(C)c(=O)n2C	.	0	.	10	.	.
CCOCCCN1CN(Cc2ccco2)CNC1=S	-6	i	4161	5	6	0
O=C(c1cncc(Br)c1)N1CCCc2ccccc21	4	-1	3511	11	5	1
CCOC(=O)c1c(N2C(=O)C3C4C=CC(C4)C3C2=O)sc2c1CCC(C)C2 (centres undefined)	-18	-1	2487	4	-2	0
COc1cc(/C=C/C(=O)/C=C(O)/C=C/c2ccc(O)c(OC)c2)ccc1O	-1	i	4422	-35	10	32*
CCCCn1c(=N)n(CC(=O)c2ccco2)c2ccccc21	-5	-6	5655	-6	-6	0
Cc1cccn2c(=O)c(/C=C(\C#N)S(=O)(=O)c3ccccc3)c(N3CCC(C(N)=O)CC3)nc12	6	-12	18714*	-2	1	5
O=C(O)C1C2C=CC(C2)C1C(=O)Nc1cccc(F)c1 (centres undefined)	-4	-1	22384*	3	-1	-1
C=CCn1cc(/C=C/c2cc[n+](C)cc2)c2ccccc21	6	i	5216	70*	-12	-1
O=C(CCCOc1ccccc1)N1CCN(C(=O)c2ccco2)CC1	0	-14	23020*	9	1	0
Cc1ccc(-c2cc(C#N)c(=O)n(Cc3c(Cl)cccc3Cl)c2)cc1	-1	0	8112	58*	1	0
Cn1cc(/C=C2/SC(=O)N(c3ccccc3)C2=O)c2ccccc21	3	0	2356	10	6	1
SMILES	BoNT F protease	BH1578 lux ind	Bead autofluor	MazF activator	Anthrax LF prot	BoNT A protease
Cc1nn(C)c(C)c1/C=C/C(=O)c1ccccc1	-8	i	24377*	0	-4	-6
CCCCn1c(=O)[nH]c(=O)c2c1nc(-c1ccccc1OC(F)F)n2C	12	-3	3747	6	6	1
COc1cc(/C=C(\C#N)c2nc3ccc(C)cc3[nH]2)c([N+](=O)[O-])cc1OC	2	0	3421	13	-6	3
CCCn1c(=N)c(C(=O)NC2CCCC2)cc2c(=O)n3cccc(C)c3nc21	6	17*	2415	14	-1	0
COc1ccc(N2CCN(C(=O)c3cc4c(s3)CCCCC4)CC2)cc1	-4	0	3849	-9	-2	-1
O=C(NNS(=O)(=O)c1ccccc1[N+](=O)[O-])c1ccc(O)cc1	-5	-5	24381*	2	0	-1
COc1ccc2c3c([nH]c2c1)C1(NCC3)C(=O)Nc2ccccc21 (centres undefined)	-13	i	4494	0	-2	-1
CC1=C(C(=O)OCC2CCCO2)C(c2cccc(C(F)(F)F)c2)C2=C(CC(c3ccco3)CC2=O)N1 (centres undefined)	-10	-5	21820*	0	-4	-7
Cc1ccc(C)c(NC2=NS(=O)(=O)c3ccccc32)c1	-2	i	11458	-4	-2	0
CC(=O)Nc1ccc(NC(=O)CSc2nc(=O)n3cccc(C)c3n2)cc1	14	0	?	-4	?	3
Cc1cc(N2CCN(C(=O)c3cccs3)CC2)c(F)cc1[N+](=O)[O-]	?	0	3360	-2	6	-3
CCCCN1C(=O)CN(CCc2ccccc2)C(=O)C1c1ccc(OC)cc1 (centres undefined)	2	0	11074	2	-1	-1
CC1=C(CC(=O)c2ccccc2)C(=O)c2ccccc2C1=O	7	-3	18823*	5	-2	?
O=C(NCc1ccccn1)C1CCN(Cc2cnn(-c3ccccc3)c2-n2cccc2)CC1	3	i	22540*	3	-2	1
CC1(C)Cc2c(sc3nc(-c4cc5ccccc5o4)n(N)c(=O)c23)CO1	4	i	21859*	9	-1	?
Cc1nc(=O)c(-c2ccccc2)c(C)n1-c1ccc(C(=O)O)cc1	-1	-11	22979*	3	0	1
CSc1nc2ccccc2c(=O)n1-c1cccnc1	-7	i	5467	5	0	0
CNc1ccc(/C=C(\C#N)C(=O)Nc2ccccn2)cc1[N+](=O)[O-]	38*	-6	5365	141*	33*	1
Cc1ccc2oc(C(=O)N(Cc3ccncc3)CC3CCCO3)c(C)c2c1 (centres undefined)	-4	i	5535	0	-2	0
O=C(N/N=C\c1c(O)ccc2ccccc12)c1cncc(Br)c1	26	28	3289	-175	8	42*

Screening results deposited in PubChem BioAssay by several laboratories.
